# Reference: paper PMC7819943, “Rice protein-binding microarrays: a tool to detect cis-acting elements near promoter regions in rice”
# Whole data set: some 39,000 sequences, median “fluorescence intensity (a.u.)” near 4,300, cut for the highest 2% near 39,000. Many of the other results were omitted from the sample, so the highest values are more common in it than they were.
# Target: T1, OsSMF1 (Oryza sativa, UniProt Q6ZLB0 1-436)
# T1 sequence: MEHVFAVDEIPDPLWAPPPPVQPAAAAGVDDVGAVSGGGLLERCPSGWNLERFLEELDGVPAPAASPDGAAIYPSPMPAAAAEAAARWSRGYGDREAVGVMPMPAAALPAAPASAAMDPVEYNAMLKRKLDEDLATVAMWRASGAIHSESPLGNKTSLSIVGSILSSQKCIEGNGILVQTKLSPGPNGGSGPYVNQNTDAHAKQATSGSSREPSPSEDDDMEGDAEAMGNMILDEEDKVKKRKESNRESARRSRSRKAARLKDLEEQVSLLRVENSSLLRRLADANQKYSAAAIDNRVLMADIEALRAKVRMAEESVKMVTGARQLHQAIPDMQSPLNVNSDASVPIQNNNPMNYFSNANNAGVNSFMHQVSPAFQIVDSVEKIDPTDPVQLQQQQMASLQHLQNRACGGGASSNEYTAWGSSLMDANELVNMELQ
# Assay: protein-binding microarray (RPBM); PBS, 2% BSA, 51.3 ng/ul salmon testes DNA, 50 uM zinc acetate, 200 nM TF, 25 C, 1 h; high values mean tight binding
# Details: protein: recombinant; tags: N-terminal polyhistidine and DsRed monomer fusion (pET32a); chain copies: 2; label: CyDye5-dUTP incorporated in the synthesized complementary strand; 3' TTTTT single-stranded linker to array surface; dsDNA, one strand shown
# How it was run: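 An Axon 4000B scanner gave the binding signal as per-feature fluorescence intensity in arbitrary units. This followed washing of a custom Agilent array that had been incubated for 1 h at 25 °C with 200 nM protein in PBS, 2% BSA, salmon testes DNA and 50 µM zinc acetate. The proteins were transcription factors fused at the N-terminus to polyhistidine and DsRed, expressed in E. coli BL21-CodonPlus and purified on Ni–NTA.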
row,Sequence,binding signal
1,GATTCGTTGAATACCGTCATTATTGGTGGGTTATCATCATCGGAGTCACCTAGTGCAG,3490 fluorescence intensity (a.u.)
2,TTGTTCCTTTACAGTTTACAGTCATCTCTATTGTAGTATTCGGAGTCACCTAGTGCAG,4220 fluorescence intensity (a.u.)
3,GGGGAGGAGGACGAGTAACAGACGTGGTGGCCGCCGAGGCCGGAGTCACCTAGTGCAG,3490 fluorescence intensity (a.u.)
4,AAAGGGCAGGCACATCGCTTTCGGGCCCTGTCACGTACCCCGGAGTCACCTAGTGCAG,3920 fluorescence intensity (a.u.)
5,ATTCTGTCTCCTTTGCCTGTCGTCACGCTGTCATCACGCTCGGAGTCACCTAGTGCAG,4480 fluorescence intensity (a.u.)
6,ATCGAATTGTCACGTAAGCGCCACGTCAATGCTACGTCAGCGGAGTCACCTAGTGCAG,26100 fluorescence intensity (a.u.)
7,GTTTGCGAGGAATAGCGGGAACGATCCGCGCCACCACGAACGGAGTCACCTAGTGCAG,18000 fluorescence intensity (a.u.)
8,TGGGCGAGGAAGATATGAGTGTGAAAGGATGGAGGGCCCACGGAGTCACCTAGTGCAG,32900 fluorescence intensity (a.u.)
9,GCCATGCATCCATACACGTCTACACTCTACACCCATTAACCGGAGTCACCTAGTGCAG,4850 fluorescence intensity (a.u.)
10,ATAGTTAGGTGACAATTGACAAGTGTCAAGTTGTGTATGACGGAGTCACCTAGTGCAG,3360 fluorescence intensity (a.u.)
11,TCCATTGCATATAATTCAATTCATCGAAATCATGACATTTCGGAGTCACCTAGTGCAG,46400 fluorescence intensity (a.u.)
12,TTTTGAGCCTAGTTAGTCCATGATTAGCCATAAATGCTACCGGAGTCACCTAGTGCAG,4540 fluorescence intensity (a.u.)
13,GGTGTGGCGTGAGCGTGACACGGTGTCAACTGTCAAGTGTCGGAGTCACCTAGTGCAG,3400 fluorescence intensity (a.u.)
14,TAAGGAGGGTGTTGGGAGGGTGGGAGCTTTGCTTGGGGTGCGGAGTCACCTAGTGCAG,3950 fluorescence intensity (a.u.)
15,TCCAAGAAAGTGACCAAGCAAATGACGCAAGTGGTGCACGCGGAGTCACCTAGTGCAG,40200 fluorescence intensity (a.u.)
16,AATTATCATAAAACAACATATTTAAACCATGGTAACATAACGGAGTCACCTAGTGCAG,6200 fluorescence intensity (a.u.)
17,CCACATCGGATGCCACGTCAGCCCTAGCCACATCAGCGCACGGAGTCACCTAGTGCAG,38500 fluorescence intensity (a.u.)
18,TGAATCCACAGCCACGCCACGCGGCCCATGCCTACGCCTCCGGAGTCACCTAGTGCAG,4000 fluorescence intensity (a.u.)
19,TGCCACCGTGGCGGCCGGGCCGATCCCCTAGCTGACGTGGCGGAGTCACCTAGTGCAG,41900 fluorescence intensity (a.u.)
20,CCCACGTGAGTAAGCTCCTCCCTGCTGGTTTGATTCCCTTCGGAGTCACCTAGTGCAG,4650 fluorescence intensity (a.u.)
21,TGTGGACAATGCTAGAAAGTCTTACATTGTCAAACGGATGCGGAGTCACCTAGTGCAG,39500 fluorescence intensity (a.u.)

row,Sequence,binding signal
1,CTTCCATATATCCTTGTCACAAGCTAGCTCACAAAACTTCCGGAGTCACCTAGTGCAG,4680 fluorescence intensity (a.u.)
2,CGCCGCTGCCGCCAAACCGTCGGTGGAGAAGGCCTACCGGCGGAGTCACCTAGTGCAG,59200 fluorescence intensity (a.u.)
3,GCGGGGTTGGAGGAGGAGGAGGTGGTGGTGGTGGTGGTGGCGGAGTCACCTAGTGCAG,4860 fluorescence intensity (a.u.)
4,TGCTTCGCCAGTGAATCGCGTGGATATAAATGGGCCTCTCCGGAGTCACCTAGTGCAG,3440 fluorescence intensity (a.u.)
5,TCGTCGCCCACTGCCACCGCTGACGTCACCGCACTCTCGCCGGAGTCACCTAGTGCAG,30500 fluorescence intensity (a.u.)
6,GGCCAGGCCACCCCAACACGCCAGCCTCCCGGGCCGTTGACGGAGTCACCTAGTGCAG,3250 fluorescence intensity (a.u.)
7,GGCCGGAGGGCGGCCTCGGTGGCGTGGAGTTGGCAGCGGGCGGAGTCACCTAGTGCAG,3770 fluorescence intensity (a.u.)
8,AATTGGACAATTCATCATAAATTTTGCATGAATGATGACACGGAGTCACCTAGTGCAG,3750 fluorescence intensity (a.u.)
9,CTTATCAGTCGTAGCTCAACCTATAAGAGGCCTAAATATACGGAGTCACCTAGTGCAG,32800 fluorescence intensity (a.u.)
10,AGTGGTGGAGAAGGAGAGGAGAGGCAGAGAGAATGAGGAGCGGAGTCACCTAGTGCAG,3240 fluorescence intensity (a.u.)
11,GATCAAGGAGGCCGTGGCGGACAGGGAGTGCGGGGTGGATCGGAGTCACCTAGTGCAG,3360 fluorescence intensity (a.u.)
12,CGGTTGAATTGTTCTTGGCATCATCGGGTGTAACCGTGTACGGAGTCACCTAGTGCAG,3350 fluorescence intensity (a.u.)
13,GTTGACATATGGATCCTGGTGTTATCGACTCAATGTAGAGCGGAGTCACCTAGTGCAG,5150 fluorescence intensity (a.u.)
14,CAACCTTTATCTGAAGTGGCAGGCACGTGGATTAGCAATACGGAGTCACCTAGTGCAG,5790 fluorescence intensity (a.u.)
15,TGTAACTATTCTCGCGACACGTACACACCAACACATAAACCGGAGTCACCTAGTGCAG,4520 fluorescence intensity (a.u.)
16,CGATCTATCTTAGTTCATTCGCTGCAAATCCGACGCCTGACGGAGTCACCTAGTGCAG,3240 fluorescence intensity (a.u.)
17,TGGGGCCGTGAGGCCACGTGCCCGGCATGCCACGGTGGAGCGGAGTCACCTAGTGCAG,10000 fluorescence intensity (a.u.)
18,ACTGCCATGGTTGCGGAGCAGGATGGTGACGTGGATCCCACGGAGTCACCTAGTGCAG,17700 fluorescence intensity (a.u.)
19,GGAACATGTATGCACCGAACCTGGTGCATGTCCACGTTCACGGAGTCACCTAGTGCAG,3740 fluorescence intensity (a.u.)
20,TATATACAAGTTCACCCCGAAACCTAGTCAGAGTATGACACGGAGTCACCTAGTGCAG,4240 fluorescence intensity (a.u.)
21,TATATATGGCCTTTGGTCTGCATAGCTGTCCACGTCATCACGGAGTCACCTAGTGCAG,42200 fluorescence intensity (a.u.)
